# In all, about 360,000 compounds went through this assay and about 10,000 (2.8%) were called active. Inconclusive results (about 4%) are left out. The sample as a whole holds a higher share of actives than the screen did. Unmarked numbers belong to inactive results. Calls come from the whole dose curve; as a rule, active = well fitted inhibition curve with a large enough effect; inconclusive = small, poorly fitted or top-dose-only effect; inactive = flat fitted curve, though single readings scatter.
# Target: Serine/threonine-protein kinase PLK1 (Homo sapiens) (UniProt P53350)
# Sequence (P53350 whole entry, looked up, the tested form may be a part): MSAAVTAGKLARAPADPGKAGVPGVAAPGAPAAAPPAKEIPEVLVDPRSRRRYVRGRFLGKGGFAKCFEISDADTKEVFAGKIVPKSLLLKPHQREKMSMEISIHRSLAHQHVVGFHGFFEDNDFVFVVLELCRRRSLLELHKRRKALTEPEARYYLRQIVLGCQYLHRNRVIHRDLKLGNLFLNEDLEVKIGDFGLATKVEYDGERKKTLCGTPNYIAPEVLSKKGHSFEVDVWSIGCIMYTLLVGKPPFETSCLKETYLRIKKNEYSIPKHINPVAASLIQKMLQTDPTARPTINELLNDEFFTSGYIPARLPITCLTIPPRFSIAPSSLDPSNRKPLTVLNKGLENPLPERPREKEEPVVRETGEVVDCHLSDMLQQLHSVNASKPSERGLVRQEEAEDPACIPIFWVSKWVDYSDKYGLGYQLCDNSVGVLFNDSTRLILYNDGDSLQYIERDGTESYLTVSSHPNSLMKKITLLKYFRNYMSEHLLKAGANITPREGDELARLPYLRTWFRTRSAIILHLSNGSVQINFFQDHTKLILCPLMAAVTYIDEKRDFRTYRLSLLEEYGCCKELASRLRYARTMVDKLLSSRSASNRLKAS
# Assay: qHTS for Inhibitors of PLK1-PDB (polo-like kinase 1 - polo-box domain): Primary Screen; note: nearly all actives have a fitted effect of over 65% in size; for max response, negative = inhibition: series mostly up to about 57 µM
# Conditions: Plk1 PBD binding of FITC phosphopeptide, fluorescence polarization
# From the text: The polo-like kinase 1 (Plk1) is a member of a conserved subfamily of serine / threonine protein kinases that plays a pivotal roles in cell proliferation. It has a C-terminal non-catalytic region called the polo-box domain (PBD) that plays a crucial role in the subcellular localization of the Plk1. […] Furthermore, depletion of the overexpressed Plk1 by RNAi efficiently induces apoptotic cell death in cancer and reduces tumor growth in mouse xenograft models. Thus, targeting Plk1 is an appealing strategy for anti-cancer therapy. Therefore, this project aimed to screen the Molecular Libraries Small Molecule Repository (MLSMR) using a novel approach to find inhibitors that target the Plk1 PBD instead of the conventional N-terminal catalytic domain. This project employed a fluorescence polarization (FP) assay using a FITC-conjugated phospho-9-mer (p-9-mer) peptide and purified human Plk1 PBD protein. The identified small molecule inhibitors of Plk1 PBD can then further be developed into useful tools for biomedical and clinical research that complements or replaces current relevant disease therapy. NIH Chemical Genomics Center [NCGC] NIH Molecular Libraries Probe Centers Network [MLPCN] MLPCN Grant: MH100728 Assay Submitter (PI): Kyung Lee, NCI
# Four microliter of 25 nM FITC-p-9-mer + 60 nM Plk1 PBD in buffer solution (final concentrations 25 nM and 60 nM respectively) or 4 uL of 25 nM FITC-p-9-mer (final concentration 25 nM) in buffer will be dispensed into a 1,536 Greiner medium-binding black solid plate. Small molecules at final concentrations of 18 nM to 57 uM and positive control phospho-9-mer (sequence: Ac-PPLHSpTAI-NH2) at final concentrations 26 nM to 57 uM and phospho-13-mer (sequence: Ac-[…]pTAI-NH2) at final concentrations of 1 nM to 2.3 uM will be pin-transferred (23 nL) to the plate via a Kalypsys pin-tool robotics equipped with a 1,536-pin array. The reaction plate will be centrifuged for 1 min at 1000 rpm and incubated at room temperature for 10 min. The FITC fluorescence signals will be read using the PerkinElmer ViewLux plate reader at 480 / 20 nm excitation and 540 / 20 nm S and P polarization emission wavelengths. Reagent bottles will be kept submerged into 4 °C recirculating chiller bath and all liquid lines will be covered with aluminum foil to minimize degradation. Library plates will be screened starting from the lowest to the highest concentrations to minimize compound carryover. Vehicle only plates, with DMSO being pin-transferred instead of compound solutions, will be included regularly throughout the screen to record any systematic shifts in assay signal.
# % is set by controls: 0 for no effect and ±100 for the full control effect; potency is the fitted concentration of half-maximal effect.
Structure (SMILES),"max response, negative = inhibition [%]",Potency
CCCCCNC(=O)C1C(=O)Nc2ccccc2C(=O)N1C(C)(C)C (configuration not stated),-13.8,–
Nc1[nH]c(C(=O)c2ccccc2)c(-c2ccc(Br)cc2)c1C(=O)NC1CC1,-9.8,–
Cn1c(SCC(=O)Nc2nccs2)nnc1-c1cccnc1,-6.93,–
Fc1ccc(/C=N/n2c(COc3ccccc3)n[nH]c2=S)cc1,–,23.8 µM (active)
O=C(Cc1ccc([N+](=O)[O-])cc1)NCCS(=O)(=O)N1CCN(c2ccccc2)CC1,-7.66,–
CS(=O)(=O)C1=NN2C(=N)/C(=C\c3ccc(OCCOc4ccccc4)cc3)C(=O)N=C2S1,–,26.7 µM (active)
CSc1ncnc2c1ncn2CCCNCC1CCCCC1,2.12,–
COCc1cccc(-c2csc(C(O)c3ccc(F)cc3)n2)c1 (configuration not stated),-9.74,–
Cc1ccccc1S(=O)(=O)NC(=O)C1(C)CCN1C(=O)C1(c2ccc(Cl)cc2)CC1 (configuration not stated),3.44,–
Cc1cccnc1C(NC(=O)C1CCN(Cc2ccc(Cl)c(Cl)c2)CC1)c1ccc(Cl)cc1 (configuration not stated),-6.41,–
S=C(NN=Cc1ccccn1)Nc1ccccn1,-6.29,–
COc1ccc(NC(=O)CN2C(=O)NC(C)(c3ccccc3)C2=O)cn1 (configuration not stated),2.84,–
Cc1ccc(OC(=O)CCC(=O)Nc2ccc(Br)cc2)cc1,-3.3,–
Cc1c(CCC(=O)N[C@@H](CC(C)C)C(=O)O)c(=O)oc2c(C)c3oc4c(c3cc12)CCCC4,–,29.9 µM (active)
CCOc1ccc(C2C(C#N)=C(N)N(N(C)C)C3=C2C(=O)CCC3)cc1 (configuration not stated),-4.98,–
O=C(CSCc1ccc([N+](=O)[O-])cc1)NCCSCc1ccccc1,-1.81,–
COc1ccc(NC(=O)N(C)C[C@H]2Oc3ncc(C#C[C@@H](C)O)cc3C(=O)N([C@H](C)CO)C[C@H]2C)cc1,-0.325,–
COc1ccc(-c2cc(C(=O)NC(Cc3c[nH]c4ccccc34)C(=O)O)c(C)o2)cc1OC (configuration not stated),–,13.4 µM (active)
O=S(=O)(c1ccc(F)cc1)N1CCN(C(=S)NCc2ccco2)CC1,-10.7,–
Cc1cccc(C(=O)NC2CCN(CC(=O)Nc3cccc(Cl)c3)CC2)c1,-8.54,–
COc1ccc(S(=O)(=O)N2CCCCC2c2cc(C(=O)NCc3ccc(F)cc3)no2)cc1 (configuration not stated),4.51,–

Structure (SMILES),"max response, negative = inhibition [%]",Potency
CCOC(=O)N1CCN(C(=O)C(=O)Nc2sc3c(c2C#N)CC(C)(C)OC3)CC1,-23.2,–
CCOC(=O)CNc1nc(Cl)nc(Nc2ccc(OC)cc2OC)n1,0.534,–
CCCCN1C(=O)/C(=C(/C#N)C(N)=O)c2ccccc21,-17.1,–
CN(C)C(CNC(=O)c1cc(Br)c(Br)s1)c1ccco1 (configuration not stated),-5.95,–
Oc1c(C(c2ccccn2)N2CCOCC2)ccc2cccnc12 (configuration not stated),–,9.47 µM (active)
Cc1cccc(N2C(=O)SC(SC(=Nc3ccccc3)Nc3ccccc3)C2=O)c1 (configuration not stated),–,15 µM (active)
COc1cc(NC(=O)C2=C(C)OCCS2)c(Cl)cc1C(=O)NCCCN1CCCC(C)C1 (configuration not stated),-4.33,–
CC(=O)c1ccc(-c2cnc3c(NC=O)cc(-c4cccc(NS(C)(=O)=O)c4)cn23)cc1,2.12,–
Cc1ccc(Cl)c(OCC(=O)N(C)CC(=O)Nc2ccc(N3CCOCC3)cc2)c1,-2.7,–
OC(c1ccccc1)c1nc(/C=C/c2ccc(C(F)(F)F)cc2)cs1 (configuration not stated),-1.28,–
CCc1cc(C(=O)N(CC)CC(=O)Nc2c(F)cccc2F)sc1C,-2.84,–
Cc1ccc(-c2nc3ccc(Br)cn3c2Cc2ccccc2C(F)(F)F)cc1,-28.5,–
O=C(Nc1cccc([N+](=O)[O-])c1)Nn1cnnc1,-2.87,–
CCSc1nc(O)c(C(c2cccc(OC)c2)c2c(O)nc(SCC)[nH]c2=O)c(=O)[nH]1,-21.7,–
CCn1cc(C(=O)N2CCN(C3CCCCC3)CC2)c2cc(OC)c(OC)cc2c1=O,–,10.6 µM (active)
COc1ccc(S(=O)(=O)/N=C2\C=C(NS(=O)(=O)c3ccccc3)C(=O)c3ccccc32)cc1,–,29.9 µM (active)
N#Cc1c(-c2ccccc2)cc(-c2ccccc2)nc1SCC(=O)O,–,21.2 µM (active)
CSc1nccc(NC(=O)c2ccc(C(C)(C)C)cc2)n1,-8.27,–
CN(C)CCn1c(=S)[nH]c2ccc(Cl)cc2c1=O,-5.51,–
COC(=O)C[C@@H]1C=C[C@@H](NC(=O)c2ccc3c(c2)OCO3)[C@@H](CO)O1,-2.88,–
CC1(C)CN(Cc2cccnc2)C(=O)[C@H]1CC(=O)Nc1ccc(Br)cc1,2.66,–

# Reference: PubChem BioAssay AID720504 (National Center for Advancing Translational Sciences (NCATS), 2013)
